Screening results: PubChem BioAssay, National Center for Advancing Translational Sciences (NCATS)
Shown are actives, neighbours in structure and some others; about 2.2% of the full set was active somewhere.
FMDV inh – blocks foot and mouth disease virus; FMDV antiviral cell-based qHTS; Potency, µM (doses to about 57.9 µM), without a hit: top-dose activity change, negative = inhibition, hits mostly inhibitors; actives 1.2% (n = 410,000); AID 1159524; calls by dose curve; tested in HEK293T cells; note: read-out not given here; nearly all actives have a fitted effect of over 45% in size
Vaccinia mCherry – vaccinia inhibition (mCherry reporter); Vaccinia virus mCherry reporter infection, fluorescence; Potency, µM (titrated, usually from 36.5 µM), inactives show at the highest dose activity change, negative = inhibition, most hits filed as inhibitors; actives 0.63% (n = 310,000); calls by dose curve; tested in A549 cells; note: nearly all actives have a fitted effect of over 35% in size
Giardia FBPA inh-1 – blocks Giardia fructose-bisphosphate aldolase activity | purified Giardia FBPA | AID 2451 | actives 0.71% (n = 290,000) | A8B2U2 | Potency, µM (series often up to 59.6 µM), for inactives: top-dose activity, negative = inhibition, usual class: inhibitors; note: nearly all actives have a fitted effect of over 55% in size
Target sequence (A8B2U2 whole entry, looked up): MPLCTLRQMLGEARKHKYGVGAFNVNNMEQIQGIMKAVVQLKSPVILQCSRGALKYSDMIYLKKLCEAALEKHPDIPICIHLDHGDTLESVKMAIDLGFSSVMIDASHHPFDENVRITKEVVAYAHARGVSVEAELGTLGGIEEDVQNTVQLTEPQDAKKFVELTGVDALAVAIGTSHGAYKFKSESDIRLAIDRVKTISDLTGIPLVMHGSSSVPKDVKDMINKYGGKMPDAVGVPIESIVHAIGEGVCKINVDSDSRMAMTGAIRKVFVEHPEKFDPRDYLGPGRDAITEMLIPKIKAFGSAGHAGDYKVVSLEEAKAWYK
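Giardia FBPA (40 nM reagent) was preincubated 10 min at RT with compound (up to 57.5 uM final), then substrate plus GAPDH/TPI/NAD/arsenate coupling system with diaphorase/resazurin was added; resorufin fluorescence (525/598 nm) was read after 20 min.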
VACV Venus inh – inhibitors of vaccinia virus (Venus reporter); actives 0.46% (n = 330,000); Vaccinia virus Venus reporter expression, fluorescence; Potency, µM (top dose mostly 36.5 µM), without a hit: at the highest dose activity change, negative = inhibition, most hits filed as inhibitors; calls by dose curve; tested in A549 cells; note: nearly all actives have a fitted effect of over 30% in size
Giardia growth – inhibitors of Giardia lamblia growth. shares compounds with Giardia FBPA inh-1. Giardia lamblia trophozoite growth inhibition. Potency, µM (doses to about 57.5 µM), inactives show top-dose activity change, negative = inhibition, hits mostly inhibitors. actives 5% (n = 1,500). AID 2785;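 note: trophozoites exposed to compound for 48 h at 37 °C; nearly all actives have a fitted effect of over 70% in size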
Mammal cell tox – mammalian cytotoxicity of Giardia aldolase inhibitor hits | Potency, µM (highest dose often 57.5 µM), inactives show at the top dose viability change, negative = toxicity, usual class: inhibitors | shares compounds with Giardia FBPA inh-1 | mammalian cell viability counter-screen, qHTS | AID 2786 | actives 4% (n = 1,500);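 note: Chinese hamster ovary cells used as mammalian cytotoxicity surrogate; viability measured as cellular ATP by luminescence; compound exposure lasted 48 h before reading; nearly all actives have a fitted effect of over 60% in size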
Giardia FBPA inh-2 – confirmation of Giardia fructose-bisphosphate aldolase inhibitors | shares compounds with Giardia FBPA inh-1 | purified Giardia aldolase enzyme activity, qHTS | Potency, µM (doses to about 57.5 µM), for inactives: at the top dose activity change, negative = inhibition, most hits filed as inhibitors | actives 5% (n = 1,500); note: nearly all actives have a fitted effect of over 45% in size
Rabbit aldolase – rabbit FBP aldolase inhibition by Giardia aldolase hits; shares compounds with Giardia FBPA inh-1; Rabbit muscle FBPA enzyme inhibition, selectivity counter-screen; Potency, µM (doses to about 57.5 µM), for the others: top-dose activity, negative = inhibition, hits mostly inhibitors; actives 4% (n = 1,500); AID 2794; note: nearly all actives have a fitted effect of over 60% in size
Target sequence (P00883 whole entry, looked up): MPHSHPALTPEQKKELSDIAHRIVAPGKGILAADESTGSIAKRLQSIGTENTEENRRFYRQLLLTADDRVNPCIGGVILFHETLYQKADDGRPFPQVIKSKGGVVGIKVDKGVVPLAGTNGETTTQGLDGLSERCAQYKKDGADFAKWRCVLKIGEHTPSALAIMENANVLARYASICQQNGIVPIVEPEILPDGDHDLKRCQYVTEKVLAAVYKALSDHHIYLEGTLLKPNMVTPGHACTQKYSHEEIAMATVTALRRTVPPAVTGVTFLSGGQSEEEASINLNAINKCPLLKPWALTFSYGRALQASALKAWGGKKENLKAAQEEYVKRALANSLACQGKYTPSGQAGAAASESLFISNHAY
GAPDH counter – counter-screen for Giardia aldolase inhibitors: GAPDH coupling enzyme | shares compounds with Giardia FBPA inh-1 | GAPDH coupling enzyme counterscreen, biochemical, qHTS | Potency, µM (top dose mostly 57.5 µM), for inactives: at the highest dose activity change, negative = inhibition, actives largely listed as inhibitors | actives 6% (n = 1,500) | AID 2795; note: nearly all actives have a fitted effect of over 55% in size
Starred values were filed as active, the others as inactive; [ ] = remark or other dose. Unless noted, calls come from the whole dose curve; as a rule, active = well fitted curve in the direction sought with a large enough effect; inconclusive = small, poorly fitted or top-dose-only effect, or another doubt; inactive = no such curve, though single readings can be large; an effect the other way counts as inactive or inconclusive. % is set by controls: 0 for no effect and ±100 for the full control effect; potency is the fitted concentration of half-maximal effect.

`c1ccc(-c2csc(N3CCCCCC3)n2)cc1` gave FMDV inh 41%, Vaccinia mCherry inactive, Giardia FBPA inh-1 -4% and VACV Venus inh -18%.
O=c1c2cn[nH]c2[nH]c(=S)n1-c1ccccc1Cl was read as FMDV inh 18%, Vaccinia mCherry -12%, Giardia FBPA inh-1 25µM*, VACV Venus inh -6%, Giardia growth 28%, Mammal cell tox 17%, Giardia FBPA inh-2 7%, Rabbit aldolase 2% and GAPDH counter 13%.
For CN(C)c1ccc(/C=C2\CCc3ccccc32)cc1 the results were Vaccinia mCherry 23% and VACV Venus inh 12%.
`CC(CCCC(C)(C)O)NC(=O)c1cc(COc2ccc3ncccc3c2)on1` (configuration not stated) gave FMDV inh inconclusive, Vaccinia mCherry -25%, Giardia FBPA inh-1 2% and VACV Venus inh -20%.
`Cc1ccc(S(=O)(=O)Nc2cc(C)cn(Cc3ccccc3)c2=O)cc1` gave FMDV inh 9%, Vaccinia mCherry inconclusive, Giardia FBPA inh-1 13µM*, VACV Venus inh -9%, Giardia growth inconclusive, Mammal cell tox -13%, Giardia FBPA inh-2 inconclusive, Rabbit aldolase inconclusive and GAPDH counter 32µM*.
`NC(=NCc1ccc2c(c1)OCO2)NC(=O)c1ccccc1` gave FMDV inh -23%, Vaccinia mCherry -9%, Giardia FBPA inh-1 1.4µM*, VACV Venus inh -5%, Giardia growth 13%[38.3 µM], Mammal cell tox -4%, Giardia FBPA inh-2 -7%, Rabbit aldolase 0% and GAPDH counter 7%.
`Cc1ccc2[nH]c3c(N4CCOCC4)ncnc3c2c1` gave FMDV inh -29%, Vaccinia mCherry -26%, Giardia FBPA inh-1 -3% and VACV Venus inh -19%.
For Cc1cccc2sc(N(Cc3cccnc3)C(=O)C3CCCCC3)nc12 the results were FMDV inh -13%, Vaccinia mCherry inactive and VACV Venus inh -3%.
Screening COc1cc2c(cc1OC)-c1cc3ccc(OC)c(OC)c3c[n+]1CC2 returned FMDV inh -27%, Vaccinia mCherry -13%, Giardia FBPA inh-1 inconclusive and VACV Venus inh -17%.
COc1ccc(CN2CCN(Cc3ccccc3C(F)(F)F)CC2)c(OC)c1 was read as FMDV inh -18%, Vaccinia mCherry -9%, Giardia FBPA inh-1 13µM*, VACV Venus inh -5%, Giardia growth inconclusive, Mammal cell tox 12%, Giardia FBPA inh-2 -2%, Rabbit aldolase 8% and GAPDH counter -4%.
Clc1ccc2c(ccc[n+]2CCc2ccccc2)c1 was read as Vaccinia mCherry -19% and VACV Venus inh 8%.
CSc1ccc2nnc(-c3ccc(C)cc3)n2n1 was read as Vaccinia mCherry 25% and VACV Venus inh -10%.
For CS(=O)(=O)c1ccc(-c2ccc3c(c2)CC(CNC(=O)C2(N4CCOCC4)CCCCC2)O3)cc1 (configuration not stated) the results were FMDV inh -12%, Vaccinia mCherry -14% and VACV Venus inh inconclusive.
C1=CCC(CN2CCN(C3CCCCCC3)CC2)CC1 (configuration not stated) was read as FMDV inh -4%, Vaccinia mCherry -9%, Giardia FBPA inh-1 14µM*, VACV Venus inh -4%, Giardia growth -10%, Mammal cell tox 6%, Giardia FBPA inh-2 1%, Rabbit aldolase -2% and GAPDH counter 0%.
COCC(=O)Nc1cc(C(=O)N2CCN(C)C(c3ccccc3)C2)c2c(c1)nc(-c1ccncc1)n2C (configuration not stated) was read as FMDV inh -7%, Vaccinia mCherry inactive and VACV Venus inh -19%.
CCn1c(C)cc(C(=O)CN2C(=O)c3ccccc3S2(=O)=O)c1C was read as FMDV inh inconclusive, Vaccinia mCherry -14% and VACV Venus inh -6%.
`C=CCN(CC=C)CCOc1cc(C)ccc1[N+](=O)[O-]` gave FMDV inh -7%, Vaccinia mCherry -18%, Giardia FBPA inh-1 inconclusive and VACV Venus inh -7%.
For COc1ccc(CCn2c(O)c(C=Nc3ccc(NC(C)=O)cc3)c(=O)[nH]c2=O)cc1OC the results were FMDV inh -17%, Vaccinia mCherry -10%, Giardia FBPA inh-1 4% and VACV Venus inh -6%.
O=C(O)c1ccc(/C=N/Nc2ccc(Cl)nn2)cc1 was read as FMDV inh 18%, Vaccinia mCherry -10%, Giardia FBPA inh-1 25µM*, VACV Venus inh 9%, Giardia growth inconclusive, Mammal cell tox 4%, Giardia FBPA inh-2 -15%, Rabbit aldolase -15% and GAPDH counter inconclusive.
`N/C(=N\NC(=O)Nc1ccccc1)c1ccccn1` gave FMDV inh 47%, Vaccinia mCherry inactive[7.34 µM], Giardia FBPA inh-1 20µM*, VACV Venus inh -1%[7.34 µM], Giardia growth -10%[10.4 µM], Mammal cell tox -1%, Giardia FBPA inh-2 -7%, Rabbit aldolase 5% and GAPDH counter -1%.
For COc1cc(CN2CCN(C(=O)CC(C)C)CC2)cc(OC)c1O the results were Vaccinia mCherry -12%, Giardia FBPA inh-1 16µM*, VACV Venus inh -5%, Giardia growth inconclusive, Mammal cell tox -19%, Giardia FBPA inh-2 4µM*, Rabbit aldolase inconclusive and GAPDH counter -7%.
For Cc1cc(NC(=O)CN(C)CCOc2ccccc2)ccc1Br the results were FMDV inh -23%, Vaccinia mCherry -10%, Giardia FBPA inh-1 16µM*, VACV Venus inh -11%, Giardia growth inconclusive, Mammal cell tox 13%, Giardia FBPA inh-2 -9%, Rabbit aldolase 5% and GAPDH counter -4%.
COc1ccc2c(c1)C(=O)[C@@H](OC(=O)Nc1cc(OC)c(OC)c(OC)c1)[C@H](c1ccc(OC)c(Br)c1)O2 was read as Giardia FBPA inh-1 -1%.
`COc1ccc(-n2c(/C=C3\C(=O)Nc4ccccc43)nc3ccccc3c2=O)cc1` gave FMDV inh inconclusive, Vaccinia mCherry inactive, Giardia FBPA inh-1 1% and VACV Venus inh -12%.
C=CC(C)n1c(Br)nc2c1c(=O)[nH]c(=O)n2C (configuration not stated) was read as FMDV inh -5%, Vaccinia mCherry -15%, Giardia FBPA inh-1 -1% and VACV Venus inh -16%.
